High-throughput results: PubChem BioAssay, several laboratories
TWEAK-Fn14 inh = blocks TWEAK-Fn14 interaction in a reporter cell assay | inhibition, % at 10 µM | TWEAK-stimulated Fn14 reporter cells, luciferase luminescence, 8 h | hit rate 2% among 360,000 | AID 1159606; in the data active = inhibition above about 50%
TROY NFkB inh = TROY signaling inhibition; Q293 LMP1-TROYcd NF-kB luciferase reporter, 4 h; inhibition, % at 10 µM; hit rate 0.98% among 360,000;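 active = compounds whose plate-normalised and pattern-corrected inhibition of the luciferase reporter signal at the single screening dose is 50% or more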
HSP90 refold inh = HSP90 refolding inhibition in rabbit reticulocyte lysate. luciferase refolding luminescence, 3 h. hit rate 0.91% among 290,000. inhibition, % at 5.6 µM;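 active = inhibition above the screen-wide mean plus 3 SD, computed separately per campaign, cut at about 16% in these data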;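 also: 0% = DMSO wells and 100% = 60 µM geldanamycin wells; inhibitors lower the luminescence because luciferase stays unfolded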
aSyn 5UTR inh = MLPCN primary screen, SNCA 5' untranslated region. alpha-synuclein 5'UTR reporter, inhibitor activity. inhibition, % (tested at 7.5 µM). hit rate 0.82% among 300,000. AID 1813; in the data active = inhibition above about 60%;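 also: H4 neuroglioblastoma cells stably carrying SNCA 5'UTR luciferase fusion; 0% = DMSO wells and 100% = positive control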
C8 TRAIL sens = caspase-8 TRAIL sensitization. NB7+C8 cells + TRAIL, ATPlite viability luminescence. inhibition (viability loss, TRAIL sensitization), % at 10 µM. hit rate 1% among 360,000. AID 624354;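 active = compounds causing at least 50% loss of cell viability in the single-dose screen, relative to plate controls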
HIF-2a block = inhibitors of HIF-2a; inhibition, % at 18.8 µM; AID 624352; 786-0 RCC cells HIF-2a reporter, luciferase luminescence, overnight; hit rate 0.72% among 360,000;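 active = inhibition of the luminescence signal of 40% or more relative to plate controls, in a single-dose primary screen at 18.75 µM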
HSP90 inh confirm = HSP90 inhibition, confirmation assay. shares compounds with HSP90 refold inh. rabbit reticulocyte lysate, luciferase refolding luminescence, 3 h. inhibition, % at 5.9 µM. hit rate 64% among 2,300; in the data active = inhibition above about 18%;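 also: 0% = vehicle wells and 100% = reference inhibitor wells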
luciferase ctr = firefly luciferase inhibition, HSP90 counter-screen; shares compounds with HSP90 refold inh; purified native firefly luciferase, luminescence; inhibition, % at 5.9 µM; hit rate 48% among 2,300; AID 1847;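 active = inhibition above the mean inhibition of all tested sample wells plus 3 SD, cut at about 10% in these data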;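 also: 0% = DMSO with luciferase and 100% = wells lacking luciferase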
Target sequence (P08659 whole entry, looked up): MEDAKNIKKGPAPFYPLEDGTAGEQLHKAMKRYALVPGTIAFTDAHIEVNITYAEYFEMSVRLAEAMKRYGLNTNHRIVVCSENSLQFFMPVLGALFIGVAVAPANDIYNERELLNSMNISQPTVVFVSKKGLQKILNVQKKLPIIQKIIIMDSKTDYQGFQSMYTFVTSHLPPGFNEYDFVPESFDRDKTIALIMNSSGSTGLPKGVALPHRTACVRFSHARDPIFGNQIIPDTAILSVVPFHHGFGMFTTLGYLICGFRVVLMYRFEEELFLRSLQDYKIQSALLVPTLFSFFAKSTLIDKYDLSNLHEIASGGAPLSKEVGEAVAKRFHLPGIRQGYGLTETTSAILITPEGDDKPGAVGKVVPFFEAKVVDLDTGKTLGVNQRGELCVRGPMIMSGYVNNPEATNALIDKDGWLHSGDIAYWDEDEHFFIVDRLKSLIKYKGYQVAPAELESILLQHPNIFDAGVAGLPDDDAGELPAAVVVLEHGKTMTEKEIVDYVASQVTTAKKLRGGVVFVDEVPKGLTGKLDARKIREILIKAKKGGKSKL
An asterisk follows results filed as active. A selection: hits, their analogues and other compounds. The true share with any hit is near 3.9%.

`COc1ccc(N(C(=O)c2ccco2)S(=O)(=O)c2ccc(F)cc2)cc1` gave TWEAK-Fn14 inh 5.7, TROY NFkB inh 10.5, HSP90 refold inh 16.9*, aSyn 5UTR inh -1.0, C8 TRAIL sens 1.5, HIF-2a block 13.0, HSP90 inh confirm -0.5 and luciferase ctr -3.7.
`C#CCOCCOCCOCCNc1nc(N2CCN(C(=O)[C@H](Cc3ccc(O)cc3)n3cc([C@@H](N)C(C)CC)nn3)CC2)nc(N2CCN(C(=O)[C@H](CCCCN)n3cc([C@@H](N)CO)nn3)CC2)n1` (stereo partly drawn) gave TWEAK-Fn14 inh -6.9, TROY NFkB inh -2.4, HSP90 refold inh 20.8*, aSyn 5UTR inh 6.6, C8 TRAIL sens -14.7, HIF-2a block 14.9, HSP90 inh confirm -2.1 and luciferase ctr -5.4.
`OC(c1ccc(F)c(F)c1)c1nc(-c2ccc3c(c2)OCO3)cs1` (stereo not drawn) gave TWEAK-Fn14 inh -14.2, TROY NFkB inh -20.7, C8 TRAIL sens -9.3 and HIF-2a block -85.6.
Screening CCC1CCCCN1C(=O)CCCOc1ccccc1 (stereo not drawn) returned TWEAK-Fn14 inh 50.0*, TROY NFkB inh 50.1*, HSP90 refold inh 37.1*, aSyn 5UTR inh -113.3, C8 TRAIL sens 7.9, HIF-2a block -102.7, HSP90 inh confirm 38.6* and luciferase ctr 23.5*.
Cc1ccnc(N/C=C/C(=O)c2ccc(Br)cc2)c1 was read as TWEAK-Fn14 inh 20.9, TROY NFkB inh -19.0, HSP90 refold inh 9.2, aSyn 5UTR inh -62.4, C8 TRAIL sens 44.3 and HIF-2a block -226.4.
Screening O=C1/C(=C/N(C(=O)c2ccco2)c2ccc(Br)cc2)Sc2ccccc21 returned TWEAK-Fn14 inh 86.8*, TROY NFkB inh 65.1*, HSP90 refold inh 17.4*, aSyn 5UTR inh -241.2, C8 TRAIL sens 56.9*, HIF-2a block -46.8, HSP90 inh confirm 57.2* and luciferase ctr 60.7*.
For COc1cc(CNCCN2CCOCC2)ccc1OCc1ccc(Cl)cc1 the results were TWEAK-Fn14 inh 5.3, TROY NFkB inh -60.1, HSP90 refold inh -1.7, aSyn 5UTR inh -36.0, C8 TRAIL sens 16.7 and HIF-2a block -3.8.
`COC(=O)c1ccc2c(c1)C(=O)/C(=C/c1ccc(O)cc1)O2` gave TWEAK-Fn14 inh -22.1, TROY NFkB inh -68.0, HSP90 refold inh 4.0, aSyn 5UTR inh -118.2, C8 TRAIL sens 20.7 and HIF-2a block -185.5.
For COCCCNc1ccn2nc(-c3ccc(Cl)cc3)cc2n1 the results were TWEAK-Fn14 inh 3.5, TROY NFkB inh -5.5, C8 TRAIL sens -8.7 and HIF-2a block -259.1.
`Cc1ccc(NC(=O)CN2C(=O)NC(Cc3ccccc3)C2=O)cc1` (stereo not drawn) gave TWEAK-Fn14 inh 3.8, TROY NFkB inh -8.8, HSP90 refold inh -1.3, aSyn 5UTR inh 14.4, C8 TRAIL sens -10.1 and HIF-2a block 18.0.
`c1ccc2c(c1)CCN(c1nc3cc4c(cc3s1)OCCO4)C2` gave TWEAK-Fn14 inh 102.6*, TROY NFkB inh 75.2*, HSP90 refold inh 53.5*, aSyn 5UTR inh 75.1*, C8 TRAIL sens 75.0*, HIF-2a block 46.9*, HSP90 inh confirm 73.3* and luciferase ctr 73.8*.
`Cc1ccc(C(=S)N2CCN(Cc3ccccc3)CC2)cc1` gave TWEAK-Fn14 inh -16.6, TROY NFkB inh -12.4, HSP90 refold inh -5.1, aSyn 5UTR inh 7.3, C8 TRAIL sens -4.6 and HIF-2a block 6.2.
For Nc1ccccc1C(=O)Nc1cccc(C(=O)O)c1 the results were TWEAK-Fn14 inh 1.7, TROY NFkB inh -9.6, HSP90 refold inh 32.6*, aSyn 5UTR inh 22.4, C8 TRAIL sens -3.9, HIF-2a block 8.6, HSP90 inh confirm 41.8* and luciferase ctr 21.2*.
`Cc1cc2nc(C(C)(C)C)c(Cc3ccsc3)n2c(C)c1Br` gave TWEAK-Fn14 inh 2.2, TROY NFkB inh -6.0, C8 TRAIL sens -14.0 and HIF-2a block 19.3.
COc1ccc(/C=N/Nc2nc3ccccc3[nH]2)c(OC)c1OC was read as TWEAK-Fn14 inh 77.9*, TROY NFkB inh 73.4*, HSP90 refold inh 26.9*, aSyn 5UTR inh -108.5, C8 TRAIL sens 11.7, HIF-2a block -55.1, HSP90 inh confirm 53.7* and luciferase ctr 61.9*.
Screening COCCCN=C1NN=C(c2cc(C)n(Cc3ccccc3Cl)c2C)CS1 returned TWEAK-Fn14 inh 2.8, TROY NFkB inh -2.8, HSP90 refold inh 21.3*, aSyn 5UTR inh 22.6, C8 TRAIL sens -9.2, HIF-2a block -76.4, HSP90 inh confirm 48.1* and luciferase ctr 22.9*.
Screening CC1CCN(c2c([N+](=O)[O-])nn(-c3ccc4c(c3)OCCO4)[n+]2[O-])CC1 returned TWEAK-Fn14 inh 45.5, TROY NFkB inh 19.5, HSP90 refold inh 17.2*, aSyn 5UTR inh -97.5, C8 TRAIL sens -5.9, HIF-2a block -41.2, HSP90 inh confirm 13.6 and luciferase ctr -5.2.
For COc1ccc(NC(=O)N2CCc3ccccc32)cc1 the results were TWEAK-Fn14 inh 46.0, TROY NFkB inh -5.8, HSP90 refold inh 18.8*, aSyn 5UTR inh -31.8, C8 TRAIL sens 56.5*, HIF-2a block -83.3, HSP90 inh confirm 37.0* and luciferase ctr 23.3*.
For COc1cc(NC(=O)C2CC(c3ccccc3O)=NO2)cc(OC)c1OC (stereo not drawn) the results were TWEAK-Fn14 inh -18.9, TROY NFkB inh -0.6, C8 TRAIL sens -22.4 and HIF-2a block 8.6.
O=C(CN1CCN(C(C(=O)Nc2ccc(F)cc2)c2ccccc2)CC1)NC1CC1 (stereo not drawn) was read as TWEAK-Fn14 inh -5.2, TROY NFkB inh 1.2, C8 TRAIL sens 5.5 and HIF-2a block 10.1.
CCc1ccc(C(=O)Cn2ccsc2=N)cc1 was read as TWEAK-Fn14 inh 26.2, TROY NFkB inh -60.0, HSP90 refold inh 21.2*, aSyn 5UTR inh -101.5, C8 TRAIL sens 58.6*, HIF-2a block -314.9, HSP90 inh confirm 11.1 and luciferase ctr -8.2.
COc1ccc(C(=O)c2[nH]c(N)c(C(=O)NCCc3c[nH]c4ccccc34)c2-c2ccccc2Br)cc1 was read as TWEAK-Fn14 inh 32.1, TROY NFkB inh -0.5, C8 TRAIL sens -5.0 and HIF-2a block -3.8.
`Cc1ccc(-c2nc(-c3ccccn3)no2)cc1[N+](=O)[O-]` gave TWEAK-Fn14 inh 61.8*, TROY NFkB inh 24.6, HSP90 refold inh 29.7*, aSyn 5UTR inh 46.4, C8 TRAIL sens 52.0*, HIF-2a block -68.1, HSP90 inh confirm 57.8* and luciferase ctr 52.3*.
Screening CN(C)CCN1CCN(C2CN(Cc3ccc([N+](=O)[O-])cc3)S(=O)(=O)C2)CC1 (stereo not drawn) returned TWEAK-Fn14 inh -10.2, TROY NFkB inh -8.8, C8 TRAIL sens -13.3 and HIF-2a block 4.2.
`COc1ccc(N2CCC(CNC(=S)Nc3cccc(OC)c3)C2)cc1` (stereo not drawn) gave HSP90 refold inh 18.1*, aSyn 5UTR inh 13.8, HSP90 inh confirm 0.5 and luciferase ctr -9.6.
